# Bioassay records from PubChem BioAssay.
# Most compounds without a hit are left out; they make up all but 3.3% or so of the library.
# D3 ag – agonists of human D3 dopamine receptor; P35462; D3R DiscoveRx beta-arrestin cells, luminescence, 90 min; max activation, %; actives 0.58% (n = 410,000); in the data active means max activation above about 30%; further: 0% is about no effect
# Target sequence (P35462 whole entry, looked up): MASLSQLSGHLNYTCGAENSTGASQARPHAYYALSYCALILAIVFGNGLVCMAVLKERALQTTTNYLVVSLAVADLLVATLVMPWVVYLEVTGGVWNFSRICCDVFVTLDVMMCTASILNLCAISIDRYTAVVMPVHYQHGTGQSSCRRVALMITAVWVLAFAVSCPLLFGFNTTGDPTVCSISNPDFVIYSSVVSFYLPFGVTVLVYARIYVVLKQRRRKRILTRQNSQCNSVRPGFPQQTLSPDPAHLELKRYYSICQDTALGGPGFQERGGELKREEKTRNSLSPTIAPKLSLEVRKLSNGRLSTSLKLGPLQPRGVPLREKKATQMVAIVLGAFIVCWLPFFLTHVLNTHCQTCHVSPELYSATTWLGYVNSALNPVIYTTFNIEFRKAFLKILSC
#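 Agonist-mode cell screen: cells plated at 1500/well and incubated overnight at 37 °C, then exposed to library compounds for 90 min at 37 °C. Detection reagent was added for 30–60 min at room temperature, and luminescence was read.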
# D3 antag – antagonists of human D3 dopamine receptor; max response, negative = inhibition, %; D3R cells, DiscoveRx beta-arrestin luminescence, antagonist mode; stronger effect = lower value; actives 2.5% (n = 360,000); AID 652054; P35462; in the data active means max response below about -50%; inconclusive means no clear call, values can overlap the other calls; further: on the % scale 0 is the no-effect control and ±100 the full control effect
#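 Cells expressing the human receptor were seeded at 1500 cells/well, incubated overnight at 37 degrees C in 5% CO2, then exposed to library compounds with dopamine controls for 90 minutes at 37 degrees C before luminescent detection.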
# PI5P4K alpha inh – inhibitors of human PI5P4K alpha | PI5P4Kalpha enzyme, ADP-Glo luminescence, 60 min; stronger effect = lower value | max response, % | actives 1.2% (n = 330,000); active means max response of -50% or lower; inconclusive means between -30% and -50%; inactive means -30% or higher; further: value at the top dose of about 77 µM; on the % scale 0 is the no-effect control and ±100 the full control effect
#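 PI5P4Kalpha ADP-Glo assay; 5 microM ATP final; 60 min RT reaction; HEPES pH 7.4/EGTA/CHAPS, 5% DMSO; controls lacking substrate or enzyme; luminescent end-point.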
# LDHA inh – LDHA (human) enzyme inhibition. P00338. purified LDHA, NADH/diaphorase-resazurin fluorescence; stronger effect = lower value. activity change, % (values are at about 110 or 230 µM). actives 0.15% (n = 480,000). AID 1347041; in the data active means activity change below about -30%; inconclusive means mostly about -25% to -30%;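 further: plate controls were DMSO wells for no effect and wells without enzyme for full effect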
#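 LDH5 2 nM; NADH 0.06 mM, pyruvate 0.2 mM; 200 mM Tris pH 7.4, EDTA, Tween-20; 5 min RT. Detection: diaphorase 0.133 mg/mL + resazurin 37 µM, fluorescence ex540/em590 at 0 and 20 min; normalized to enzyme-free and DMSO wells.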
# PI4K2A block – blocks human PI4K2A kinase activity | Q9BTU6 | purified PI4K2A, ADP-Glo luminescence, 1 h; stronger effect = lower value | activity change, negative = inhibition, % at 76.9 µM | actives 0.13% (n = 420,000); in the data active means activity change below about -50%; inconclusive means mostly about -30% to -49%;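 further: -100% = wells without enzyme as full effect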
#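 In this quantitative HTS, ADP production by PI4K2A was quantified luminescently after 1 h at ambient temperature; 100 microM adenosine served as plate-quality control.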
# Active calls of the source: *; ? = inconclusive; nt = not tested or not shown.
SMILES,D3 ag,D3 antag,PI5P4K alpha inh,LDHA inh,PI4K2A block
O=C(CN1C(=O)COc2ccccc21)N(CCCN1CCOCC1)CC1CC=CCC1 (configuration not stated),-58.4,-56.5*,nt,-3.4,0.5
O=C(COC(=O)COc1ccccc1)Nc1ncc([N+](=O)[O-])s1,-2.7,-28.6,-53.1*,5.2,-3.9
O=C(Nc1ccc(Cl)cc1)C(Cl)C(=O)c1ccccc1 (configuration not stated),-29.3,-52.3*,-5.6,-1.6,-13.6
COc1ccc(C(=O)Nc2cc3c(cc2N2CCCCC2)n(C)c(=O)n3C)cc1OC,32.4*,24.0,-0.8,-1.2,5.5
CC1CCN(CCOCCOc2ccccc2Br)CC1,-20.8,-61.3*,-1.8,-14.0,-0.9
Cn1cc(/C=N/NC(=O)c2cc3cc(Br)ccc3o2)c2ccccc21,-30.1,?,-13.5,-1.6,1.0
COc1cccc2c1OCC(CN1CCN(Cc3ccccc3F)C(CCO)C1)=C2 (configuration not stated),-24.5,-8.1,3.1,0.1,1.8
O=c1c2cc(N3CCOCC3)ccc2[nH]c(=S)n1CCCN1CCCC1,-10.5,-72.9*,-1.9,-1.7,-3.6
O=C1O/C(=C/c2ccccc2)c2ccccc21,5.9,18.7,12.7,3.1,-3.3
CCOC(=O)c1ccccc1NC(=O)COC(=O)c1nn(-c2ccccc2)c(=O)c2ccccc12,nt,nt,nt,-0.9,nt
Fc1ccc2nc(N3CCOCC3)sc2c1,-7.2,-16.5,-9.0,-2.3,-0.2
C=C(C)COc1ccc2c(C)c(CCC(=O)Nc3nc4ccccc4[nH]3)c(=O)oc2c1,nt,nt,nt,4.0,nt
NC(=O)c1ccsc1NC(=O)COC(=O)c1ccc([N+](=O)[O-])o1,10.1,2.7,-3.1,-6.3,19.1
COc1cc(C)cc(OC)c1OCc1cc(-c2ccco2)on1,nt,nt,nt,0.2,nt
CCOC(=O)c1c(C)oc2c1c(C=NCc1ccccn1)c(O)c1ccccc12,0.0,-104.9*,-11.7,38.3,-3.3
CC(C)CC(=O)N1CCC(N2CCN(c3ccccc3)CC2)CC1,13.8,?,-12.8,-23.0,1.8
CCc1nnc(NS(=O)(=O)c2ccc(NC(=S)NC(=O)/C=C/c3ccc(C(C)C)cc3)cc2)s1,-6.2,-128.9*,nt,-14.6,-4.4
C[C@H](CO)N1C[C@H](C)[C@@H](CN(C)C(=O)Nc2ccc3c(c2)OCO3)Oc2c(NC(=O)Nc3ccc(C(F)(F)F)cc3)cccc2C1=O,32.3*,93.9,21.2,10.7,1.8
C=CCc1cccc(Cl)c1OCCCNC1CCCC1,-8.6,-89.0*,2.3,-20.2,-0.3
O=[N+]([O-])c1cccc(N/N=C/c2ccccc2Br)c1,nt,nt,nt,2.1,nt
COc1ccc(CN2CCN(Cc3ccccc3)C(CCO)C2)cc1OC (configuration not stated),-21.1,-71.9*,0.3,-4.8,1.3
COc1ccc(OC)c(NC(=O)CCN2CCCCC2)c1,-0.5,-14.2,nt,-10.8,9.2
O=C(CCc1ccsc1)N1CCSCC1,nt,nt,nt,4.2,nt
CC(=O)N(C)c1ccc(NC(=O)/C(C)=C\c2ccccc2)cc1,nt,nt,nt,19.6,nt
CCOc1ccccc1-c1nc(Cn2nnc(C(=O)Nc3ccc4c(c3)OCCO4)c2N)c(C)o1,nt,nt,nt,1.6,nt
SMILES,D3 ag,D3 antag,PI5P4K alpha inh,LDHA inh,PI4K2A block
CC(Oc1cc2oc(=O)c3c(c2cc1Cl)CCC3)C(=O)N1C[C@H]2C[C@@H](C1)c1cccc(=O)n1C2 (some centres not stated),-32.6,-26.4,-0.3,2.7,-0.8
NC1[C@H]2CN(c3nc4c(cc3F)c(=O)c(C(=O)O)cn4-c3ccc(F)cc3F)C[C@@H]12 (some centres not stated),2.9,nt,nt,nt,-4.1
Cc1cccc(Cn2cnc3c(nnn3Cc3ccccc3F)c2=O)c1,56.0*,3.0,nt,0.6,2.0
CN(C)C(CNC(=O)c1ccc(Cl)c(S(=O)(=O)N2CCCCCC2)c1)c1ccccc1 (configuration not stated),-25.0,-80.7*,5.2,-1.9,-10.5
NC(=O)c1ccsc1NC(=O)COC(=O)COc1ccc2c(c1)CCC2,nt,nt,nt,-3.3,nt
C/C(=N\NC(N)=O)c1cc(Cl)cc(Cl)c1O,-26.3,-81.8*,5.2,5.1,-0.9
O=c1[nH]c(=S)[nH]c2sc3c(c12)CCCCCC3,-0.2,-29.4,-60.1*,0.5,-0.3
COc1ccc(-c2c(C)nn3c2NC(=O)CCC3=O)cc1S(=O)(=O)Nc1ccc(C(C)C)cc1,nt,nt,nt,2.5,nt
Cc1cccc(NC(=S)NC2CC3CCCC(C2)N3Cc2cccs2)c1 (configuration not stated),-29.3,-87.4*,nt,4.0,1.3
Cc1ccc(S(=O)(=O)N(CC(=O)N2CCN(C(=O)c3ccccc3)CC2)Cc2ccco2)cc1,nt,nt,nt,-6.5,nt
CC(=O)OC(C)OC(=O)C(C)c1ccc(-c2ccccc2)c(F)c1 (configuration not stated),9.3,nt,nt,nt,-2.5
COc1ccc(Br)c(C(=O)Nn2c(-c3cccc(C)c3)nc3ccccc3c2=O)c1,nt,nt,nt,-5.3,nt
CCc1ccc2oc(C(=O)NCC(c3ccc(Cl)cc3)N3CCOCC3)c(C)c2c1 (configuration not stated),7.9,nt,nt,-6.6,-3.8
Cc1ccc(NC(=O)c2cccc3c2-c2ccccc2C3=O)c(C)c1,nt,nt,nt,nt,-7.8
Cc1cccc(OCCN2CCOCC2)c1C,54.2*,-5.3,0.6,-3.1,-1.0
CCn1cc(C(=O)NC(=S)Nc2ccccc2Br)cn1,0.5,-10.5,-60.3*,-2.8,-5.3
O=S1(=O)CC2c3ccc(F)cc3CN2CN1C1CCCC1 (configuration not stated),nt,nt,nt,nt,-11.1
COc1ccc2oc(=O)c(C(=O)NC(C)(C)CC(C)(C)C)cc2c1,nt,nt,nt,4.7,nt
Cc1ccccc1NC(=O)CSc1ncc(-c2ccc(F)cc2)o1,nt,nt,nt,7.8,nt
CN(Cc1c(O)ccc2c1oc(=O)c1ccccc12)C1CCCCC1,-57.9,-57.4*,nt,22.3,-28.7
CCn1cc(CCC(=O)NC(C)c2ccccc2)c2ccccc21 (configuration not stated),-0.3,-54.6*,-6.3,-1.5,2.7
O=c1[nH]c(CSc2nnc(-c3cccs3)n2C2CC2)nc2ccc(Cl)cc12,nt,nt,nt,-0.4,nt
O=C(NCc1ccccc1)c1ccc(S(=O)(=O)N2CCc3ccccc3C2)cc1,nt,nt,nt,-1.9,nt
O=C(O)Cn1cc(/C=N/NC(=O)c2cc3cc(Br)ccc3o2)c2ccccc21,-14.1,3.5,-74.8*,-11.9,1.9
CCCC(C)(N)C(=O)O (configuration not stated),nt,nt,nt,7.8,nt
COc1ccc(NC(=O)C2CCCN(C(=O)Nc3ccc(OC)cc3)C2)cc1 (configuration not stated),-6.1,-22.7,3.3,-7.9,0.1
Cc1cc(C)cc(OC(=O)CS(=O)c2ccc(C(F)(F)F)cc2[N+](=O)[O-])c1 (configuration not stated),-8.9,-73.3*,23.4,8.2,-1.7
